From PubChem BioAssay (Tox21)
Inconclusive results are not listed. Active and inactive are the calls of the source. Unless noted, calls come from the whole dose curve; as a rule, active = well fitted curve in the direction sought with a large enough effect in the repeat runs; inconclusive = weak or mixed curves; inactive = no such curve, though single readings can be large; an effect the other way counts as inactive or inconclusive.

Legend:
[1] = qHTS assay to identify small molecule antagonists of the estrogen related receptor (ERR) signaling pathway - cell viability counter screen (AID 1224818); note: series mostly up to about 46 µM
Procedure, shortened: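 ERR cells, 2,000 per well, compound added after 6 h and incubated 17.5 h at 37 C. Viability read by CellTiter-Fluor fluorescence after a further 30 min at 37 C.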

[2] = qHTS assay to identify small molecule antagonists of the estrogen related receptor signaling pathway with the pleiotropic PPARgamma coactivator (PGC) cell viability counter screen (AID 1224822; note: potency is the fitted concentration of half-maximal effect; for viability change, negative = cytotoxic: series mostly up to about 46 µM)
Procedure, shortened: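 PGC/ERR cells rested 6 h, then compound-treated 17.5 h at 37 C. CellTiter-Fluor added for 30 min at 37 C, viability measured by fluorescence intensity.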

[3] = qHTS assay to identify small molecule antagonists of the estrogen related receptor (ERR) signaling pathway from Tox21 library - cell viability counter screen (AID 1224834); note: nearly all actives have a fitted effect of over 30% in size
Procedure, shortened: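 ERR reporter cells, 2,000 per well, rested 6 h, then exposed to compound in DMSO for 17.5 hours at 37 C. Viability read as fluorescence after 30 min with CellTiter-Fluor.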

[4] = biological target: Luciferin 4-monooxygenase (Photinus pyralis) (UniProt P08659); assay: qHTS assay to identify small molecule inhibitors of firefly luciferase (AID 1224835); note: nearly all actives have a fitted effect of over 25% in size; note: potency is the fitted concentration of half-maximal effect; for activity change, negative = inhibition: series mostly up to about 120 µM
Luciferin 4-monooxygenase (Photinus pyralis), sequence (P08659 whole entry, looked up): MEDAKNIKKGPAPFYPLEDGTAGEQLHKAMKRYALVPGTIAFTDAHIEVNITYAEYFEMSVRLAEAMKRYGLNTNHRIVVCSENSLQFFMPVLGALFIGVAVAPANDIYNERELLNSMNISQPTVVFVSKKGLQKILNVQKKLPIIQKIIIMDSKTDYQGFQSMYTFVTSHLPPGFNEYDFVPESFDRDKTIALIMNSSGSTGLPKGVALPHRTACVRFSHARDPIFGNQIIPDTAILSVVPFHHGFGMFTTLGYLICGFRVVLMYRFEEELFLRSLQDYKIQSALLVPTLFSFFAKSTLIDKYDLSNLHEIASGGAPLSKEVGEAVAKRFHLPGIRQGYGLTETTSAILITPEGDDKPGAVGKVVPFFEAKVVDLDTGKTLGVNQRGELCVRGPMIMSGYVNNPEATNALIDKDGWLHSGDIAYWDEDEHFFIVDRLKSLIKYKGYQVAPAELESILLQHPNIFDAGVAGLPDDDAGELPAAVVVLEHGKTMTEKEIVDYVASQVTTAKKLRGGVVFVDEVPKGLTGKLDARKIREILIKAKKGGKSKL
Procedure, shortened: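 Biochemical qHTS: compounds run as interplate titrations against purified firefly enzyme, with D-luciferin and ATP each at its KM concentration. Light output recorded by CCD imaging.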

[5] = qHTS assay to identify small molecule agonists of the constitutive androstane receptor (CAR) signaling pathway - cell viability counter screen (AID 1224836); note: series mostly up to about 92 µM; nearly all actives have a fitted effect of over 45% in size
Procedure, shortened: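 HepG2-CYP2B6-hCAR, 2500 cells/well, 4 h pre-incubation; cpd 15 conc + PK11195 0.75 uM final; 23 h, 37 C/5% CO2; CellTiter-Fluor, fluorescence.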

[6] = qHTS assay to identify small molecule antagonists of the constitutive androstane receptor (CAR) signaling pathway - cell viability counter screen (AID 1224837); note: series mostly up to about 92 µM; nearly all actives have a fitted effect of over 45% in size
Procedure, shortened: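 HepG2 cells stably carrying hCAR and CYP2B6-2.2kb reporter, stimulated with 50 nM CITCO and compounds at 15 concentrations for 23 h at 37 C. Viability measured by CellTiter-Fluor fluorescence.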

[7] = qHTS assay to identify small molecule antagonists of the estrogen related receptor (ERR) signaling pathway (AID 1224819; note: nearly all actives have a fitted effect of over 50% in size; note: potency is the fitted concentration of half-maximal effect;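 for activity change, negative = inhibition: luminescence from an ERR-driven luciferase reporter measured with One-Glo reagent; series mostly up to about 46 µM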)
Procedure, shortened: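 ERR reporter cell line (NTP) plated at 2,000 cells/well, settled 6 h at 37C/5% CO2, then exposed to LOPAC compounds for 18 h at 37C. One-Glo luciferase luminescence read after 30 min at room temperature.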

[8] = qHTS assay to identify small molecule agonists of the estrogen related receptor (ERR) signaling pathway (AID 1224820); note: potency is the fitted concentration of half-maximal effect
Procedure, shortened: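 Quantitative HTS of the LOPAC library used NTP ERR reporter cells treated 18 h at 37 C. Signal is luminescence after One-Glo addition and a 30 min room-temperature incubation.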

[9] = test system: estrogen-related receptor alpha (ERRalpha) with PGC-1alpha coactivator, human; assay: qHTS assay to identify small molecule antagonists of the estrogen related receptor signaling pathway with the pleiotropic PPARgamma coactivator (PGC) (AID 1224821; calls by dose curve; note: nearly all actives have a fitted effect of over 50% in size; note: potency is the fitted concentration of half-maximal effect;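 for activity change, negative = inhibition: series mostly up to about 46 µM; lower luminescence signal means antagonism of PGC/ERR signalling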)
Procedure, shortened: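 Quantitative HTS for antagonism: PGC/ERR cells received compounds after 6 h attachment and were incubated 18 h at 37 C, with luminescence (One-Glo) as the endpoint.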

[10] = qHTS assay to identify small molecule agonists of the estrogen related receptor signaling pathway with the pleiotropic PPARgamma coactivator (PGC) (AID 1224823); note: potency is the fitted concentration of half-maximal effect
Procedure, shortened: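 Cell-based luciferase assay in the NTP-supplied PGC/ERR line, 2,000 cells/well; 18 h compound exposure at 37 C, luminescence after One-Glo.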
% is set by controls: 0 for no effect and ±100 for the full control effect.

CCCCCCCCCCCCCCC[C@H](O)[C@H](N)CO
inactive: Potency [1] | Potency [2]

O=C(N[C@H](CO)[C@H](O)c1ccc([N+](=O)[O-])cc1)C(Cl)Cl
inactive: Potency [1] | Potency [2] | Potency [3] | Potency [4] | Potency [5] | Potency [6]

CN1C2CCC1CC(OC(=O)c1c[nH]c3ccccc13)C2 (stereo unspecified)
inactive: Potency [1] | Potency [2]

COc1ccccc1N1CCN(CCN(C(=O)C2CCCCC2)c2ccccn2)CC1
inactive: Potency [1] | Potency [2]

Nc1nc2c(nc(Br)n2C2OC3COP(=O)(O)O[C@@H]3C2O)c(=O)[nH]1 (stereo partly specified)
inactive: Potency [7] | Potency [8] | Potency [9] | Potency [2] | Potency [10]

COc1ccc(/C=C2\COc3ccc(C)cc3C2=O)cc1O
inactive: Potency [7] | Potency [9] | Potency [2]
active: Potency [8] 1.19 µM

CC(C)(C)NCC(O)COc1nsnc1N1CCOCC1 (stereo unspecified)
inactive: Potency [1] | Potency [2]

CC[C@H]1OC(=O)[C@H](C)C(O[C@H]2C[C@@](C)(OC)[C@@H](O)[C@H](C)O2)[C@H](C)[C@@H](OC2O[C@H](C)C[C@H](N(C)C)[C@H]2O)[C@](C)(O)C[C@@H](C)CN(C)[C@H](C)[C@@H](O)[C@]1(C)O (stereo partly specified)
inactive: Potency [1] | Potency [2]

CC1=C(/C=C/C(C)=C/C=C/C(C)=C\C(=O)O)C(C)(C)CCC1
inactive: Potency [1] | Potency [2] | Potency [3] | Potency [5] | Potency [6]
active: Potency [4] 63.5 µM

CSC(=N)N
inactive: Potency [1] | Potency [2]

O=Nc1c(-c2c(O)[nH]c3cc(Br)ccc23)[nH]c2ccccc12
inactive: Potency [7] | Potency [9]
active: Potency [8] 1.68 µM | Potency [2] 11.4 µM | Potency [10] 1.14 µM

CC(C)c1ccc2c(c1)c(SC(C)(C)C)c(CC(C)(C)C(=O)O)n2Cc1ccc(Cl)cc1
active: Potency [7] 12.8 µM | Potency [9] 20.3 µM
inactive: Potency [8]

Nc1ncnc2c1ncn2C1CCCC1
inactive: Potency [7] | Potency [8] | Potency [9] | Potency [2] | Potency [10]

COc1cc2ncnc(Nc3cccc(Cl)c3)c2cc1OC
inactive: Potency [1] | Potency [2] | viability change, negative = cytotoxic [3] -12.2% [at 19 µM] | activity change, negative = inhibition [4] -1.79% [at 23.6 µM] | viability change, negative = cytotoxic [5] -10.2% [at 19 µM] | activity change, negative = cytotoxicity [6] -20.1% [at 19 µM]

CC(C)NC[C@H](O)COc1cccc2ccccc12
inactive: Potency [1] | Potency [2]

CC1CC2C3CCC4=CC(=O)C=C[C@]4(C)[C@@]3(F)[C@@H](O)C[C@]2(C)[C@@]1(O)C(=O)CO (stereo partly specified)
inactive: Potency [1] | Potency [2]

COC(=O)C1=CO[C@@H](O)[C@@H]2C(CO)=CC[C@H]12
inactive: Potency [7] | Potency [8] | Potency [9] | Potency [2] | Potency [10]

C/C(=C\c1ccc(C(=O)O)cc1)c1ccc2c(c1)C(C)(C)CCC2(C)C
inactive: Potency [1] | Potency [2] | Potency [3] | Potency [5] | Potency [6]
